Assay results taken from PubChem BioAssay (NCI).
About 83,000 compounds went through this panel and 20% of them were active in at least one assay; those are over-represented in the sample as a whole.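 In brief: 96-well plates, 48 h treatment, single concentration, percent growth endpoint.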 A number with no mark means an inactive call. Active and inactive are the calls of the source. The calls were made as follows: active = growth percent below 10; inactive = the rest.

What was measured:
Experiment in all cases: NCI-60 one-dose screen, 48 h (100 = growth as untreated, 0 = no growth, -100 = all killed)
Settings in all cases: 10 µM unless noted
SR leukemia = test system: SR leukemia
OVCAR-8 ovarian = test system: OVCAR-8 ovarian
OVCAR-5 ovarian = test system: OVCAR-5 ovarian
OVCAR-4 ovarian = test system: OVCAR-4 ovarian
SK-OV-3 ovarian = test system: SK-OV-3 ovarian
OVCAR-3 ovarian = test system: OVCAR-3 ovarian
HS 578T breast = test system: HS 578T breast
NCI/ADR-RES ovarian = test system: NCI/ADR-RES ovarian
IGROV1 ovarian = test system: IGROV1 ovarian

| Structure (SMILES) | growth (SR leukemia) | growth (OVCAR-8 ovarian) | growth (OVCAR-5 ovarian) | growth (OVCAR-4 ovarian) | growth (SK-OV-3 ovarian) | growth (OVCAR-3 ovarian) | growth (HS 578T breast) | growth (NCI/ADR-RES ovarian) | growth (IGROV1 ovarian) |
| --- | --- | --- | --- | --- | --- | --- | --- | --- | --- |
| CC(=O)OCCC/C(=C/c1cc2ccccc2c2ccccc12)[N+](=O)[O-] | -45.8% (active) | -100% (active) | -95.1% (active) | 0.455% (active) | 44.7% | -99.1% (active) | -46.2% (active) | -29.4% (active) |  |
| Cc1cc2c3ccccc3ccc2[n+]2ccccc12 | -22.5% (active) | -28.5% (active) | 81.1% | 31.6% | 71.5% | 27.1% | -23.7% (active) | 46.7% | 34% |
| C=C(C)C(=O)Nc1ccc(NC(C)C)cc1 | 96.6% | 93.5% | 117% | 111% | 109% | 121% | 141% | 112% | 120% |
| CCCCC(=O)OCC1OC(n2cnc3c(=S)nc[nH]c32)C(OC(=O)CCCC)C1OC(=O)CCCC (stereo not given) | 24.5% | -23.2% (active) | 32.3% | 29.8% | 19.3% | 22% | 38.1% | 19.6% |  |
| CN(C)[C@@H]1C(=O)C(C(=O)NCc2nc3[nH]cnc(=S)c3[nH]2)=C(O)[C@@]2(O)C(=O)C3=C(O)c4c(O)cccc4[C@@](C)(O)[C@H]3C[C@@H]12 | 12.5% | 7.48% (active) | 36.3% | 39.8% | 19.9% | 38.7% | 73.5% | 30.5% | 12.5% |
| COc1cc(/C=C/c2cc(/C=C/c3ccc(O)c(OC)c3)n(-c3c(C)cccc3C)c(=O)n2)ccc1O | 0.0669% (active) | 0.393% (active) | 9.05% (active) | 3.15% (active) | -37.7% (active) | 5.84% (active) | -4.97% (active) | 12.6% | 9.72% (active) |
| NC(N)=N/N=C(/c1ccccc1)c1ccc(F)cc1 | -19.4% (active) | -65.7% (active) | 4.37% (active) | 27.9% | 17.6% | -48.8% (active) | -13.4% (active) | -37.3% (active) |  |
